Test results from PubChem BioAssay (NCATS).
Records with an inconclusive call do not appear. Values without a mark were called inactive. Calls follow the shape of the dose curve; as a rule, active = well fitted activation curve with a large enough effect; inconclusive = small, poorly fitted or top-dose-only effect; inactive = no such curve, though single readings can be large or run the other way.

What follows are molecules tested against Rap guanine nucleotide exchange factor 3 (Homo sapiens) (UniProt O95398) (assay: Confirmatory qHTS for agonist of cAMP-regulated guanine nucleotide exchange factor 3 (EPAC1) (AID 1645881;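 also: EPAC1 catalysed release of BODIPY-GDP from Rap1B seen as fluorescence loss; 100% = effect of cAMP agonist control; nearly all actives have a fitted effect of over 75% in size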)). Details: EPAC1 Rap1B BODIPY-GDP exchange fluorescence; series mostly up to 154 µM; activation: at the top concentration.
Chain of Rap guanine nucleotide exchange factor 3 (Homo sapiens) (O95398 whole entry, looked up): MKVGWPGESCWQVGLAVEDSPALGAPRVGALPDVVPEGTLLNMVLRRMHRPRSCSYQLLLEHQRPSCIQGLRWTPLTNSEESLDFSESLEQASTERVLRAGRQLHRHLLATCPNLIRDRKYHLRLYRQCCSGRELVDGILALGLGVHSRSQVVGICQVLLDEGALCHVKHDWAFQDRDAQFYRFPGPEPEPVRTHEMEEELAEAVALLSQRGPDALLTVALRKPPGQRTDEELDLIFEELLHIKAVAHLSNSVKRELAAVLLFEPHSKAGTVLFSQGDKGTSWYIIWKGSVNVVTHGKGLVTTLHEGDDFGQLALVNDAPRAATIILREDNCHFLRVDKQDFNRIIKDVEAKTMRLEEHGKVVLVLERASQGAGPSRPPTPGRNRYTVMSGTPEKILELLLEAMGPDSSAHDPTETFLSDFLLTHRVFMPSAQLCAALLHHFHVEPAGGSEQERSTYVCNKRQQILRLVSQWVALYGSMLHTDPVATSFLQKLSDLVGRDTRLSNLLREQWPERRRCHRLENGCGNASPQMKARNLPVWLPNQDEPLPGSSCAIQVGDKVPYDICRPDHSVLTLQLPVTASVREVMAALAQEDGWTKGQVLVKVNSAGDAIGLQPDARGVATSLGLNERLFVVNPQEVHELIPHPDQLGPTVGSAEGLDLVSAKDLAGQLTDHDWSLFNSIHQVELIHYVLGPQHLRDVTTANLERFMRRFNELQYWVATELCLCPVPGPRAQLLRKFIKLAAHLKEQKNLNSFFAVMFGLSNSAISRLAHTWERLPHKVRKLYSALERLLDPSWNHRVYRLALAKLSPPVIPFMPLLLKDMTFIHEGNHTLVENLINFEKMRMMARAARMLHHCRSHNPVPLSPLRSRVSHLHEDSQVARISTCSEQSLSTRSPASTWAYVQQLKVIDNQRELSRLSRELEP

Row | SMILES | activation [%]
1 | COc1cccc(C(=O)Nc2nnc(-c3ccccc3)s2)c1OC | -5.99
2 | CC(C)Oc1cccc(C(=O)Nc2ccc3oc(-c4cccc(Cl)c4)nc3c2)c1 | 19.6
3 | CCc1ccc2c(c1)NC(=O)C2(C)Cc1ccc(Cl)s1 (stereo not given) | -2.03
4 | Cc1cccc(-c2nc3c(cnn3-c3ccccc3)c(=O)n2-c2cccc(Cl)c2)c1 | 5.92
5 | O=S1(=O)N=C(N(Cc2cccs2)c2ccc(O)cc2)c2ccccc21 | 14
6 | Cc1[nH]n(-c2ccccc2)c(=O)c1C=Nc1ccc(S(=O)(=O)N=C(N)N)cc1 | 3.8
7 | COc1ccc(OCc2nc3ccccc3n2C(C)c2ccccc2)cc1 (stereo not given) | 9.17
8 | COc1ccc2c(c1)Cc1sc(NC(=O)c3ccccc3C)nc1-2 | 14.4
9 | O=C(N/N=C/c1ccc(O)c(O)c1)c1ccc(CSc2cccc3cccnc23)cc1 | 11.6
10 | COc1ccc(/C=C2\C(=O)NC(=S)N2C(=O)c2ccc(F)cc2)cc1 | -24
11 | CCSc1nc2c([nH]c3ccccc32)c(=O)n1-c1cccc(OC)c1 | -4.58
12 | Fc1ccc(/C=C2\CCCC3=C2Nc2ncnn2C3c2ccc(F)cc2)cc1 (stereo not given) | 20.5
13 | Cc1ccc(N(Cc2cccs2)C(=O)c2ccc(Br)o2)cc1 | 26.8
14 | C/C(=N\NC(=O)c1ccc(O)cc1)c1cccc(NC(=O)c2ccc(Cl)cc2)c1 | -21
15 | CCn1c2c(c3cc(Cl)ccc31)CCCC2=O | 21.1
16 | Cc1c(C)c2ccc(OCC(=O)Nc3ccc(S(N)(=O)=O)cc3)c(C)c2oc1=O | -3.1
17 | COc1ccc(OC)c(NC(=O)CSc2nc(O)cc(=O)n2CC(C)C)c1 | 7.76
18 | CC(=O)C(=Cc1ccc(Cl)cc1)C(=O)c1ccccc1 | 12.4
19 | CN1CCN(c2cc(N3CCN(C(=O)c4ccco4)CC3)c3c4c(onc24)-c2ccccc2C3=O)CC1 | 6.15
20 | Cc1ccc(C)c(Cn2c(CN(C)Cc3ccccc3)nc3c2c(=O)n(C)c(=O)n3C)c1 | 22.5

Row | SMILES | activation [%]
21 | CCOC(=O)C1=C(C)NC(C)=C(C(=O)OCC)C1c1cccc([N+](=O)[O-])c1 | 20.6
22 | Cn1c(SCC(=O)c2cc(Cl)c(Cl)s2)nnc1-c1ccco1 | 8.47
23 | CCN(C(=O)Cn1c(C(=O)OC)cc2sccc21)c1cccc(C)c1 | 12.5
24 | Cc1cccc([C@H]2[C@@H]3C=CCC[C@@H]3C(=O)N2Cc2ccccc2)c1 | 13.6
25 | COn1c2c(c3c4nonc4ccc31)CCCC2 | 23.2
26 | COc1ccccc1N1CSC2=C(C#N)C(c3ccc(SC)cc3)CC(=O)N2C1 (stereo not given) | 17.4
27 | Cc1nc(-c2ccc(Cl)cc2)sc1CCNC(=O)c1cccs1 | 0.702
28 | COc1ccc(CC(=O)NCc2ccc3c(c2)CCN3C(=O)c2ccc(Cl)cc2)cc1OC | -1.3
29 | Cc1ccc(N(Cc2ccc([N+](=O)[O-])cc2)C(=O)c2ccco2)cc1 | 15.6
30 | CCOc1cc(/C=C2/NC(=O)NC2=O)cc(Br)c1OCc1ccc(C(=O)O)cc1 | 17.5
31 | COc1cccc(/C=C2\SC(=S)NC2=O)c1OS(=O)(=O)c1ccc(NC(C)=O)cc1 | 9.05
32 | O=C(Nc1cccc(Cl)c1)Nc1ccccc1NS(=O)(=O)c1cccs1 | 19.8
33 | Cn1cnnc1SCC(=O)Nc1sc2c(c1C(N)=O)CCC2 | 8.07
34 | O=C1C=C(NS(=O)(=O)c2ccccc2)C(=O)c2ccccc21 | -4.95
35 | COc1ccc(OCc2nc3ccccc3n2Cc2ccc(C(C)(C)C)cc2)cc1 | -7.64
36 | CCn1c(=O)c2sccc2n2c(CCCC(=O)N3CCN(c4cc(Cl)ccc4C)CC3)nnc12 | -10.1
37 | Cc1cccc(Nc2nnc(-c3ccc(N4CCOCC4)c([N+](=O)[O-])c3)c3ccccc23)c1 | 14
38 | C/C=C/COC(=O)c1[nH]c2c(c1C)C(=O)CC(c1ccco1)C2 (stereo not given) | -1.88
39 | CN(C)S(=O)(=O)c1cccc(COC(=O)Cc2c(F)cccc2Cl)c1 | 15.7
40 | CCc1ccc2c(c1)NC(=O)C2(C)Cc1ccc(F)cc1 (stereo not given) | 15.1

What follows are molecules tested against Rap guanine nucleotide exchange factor 4 (Homo sapiens) (UniProt Q8WZA2) (assay: Confirmatory qHTS for agonist of cAMP-regulated guanine nucleotide exchange factor 4 (EPAC2) (AID 1645884;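 also: nucleotide exchange releases bodipy-GDP from Rap1 and this lowers its fluorescence; % is scaled to controls: 0 for no effect and ±100 for the full control effect; nearly all actives have a fitted effect of over 65% in size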)). Details: EPAC2 GEF activity, Rap1B-BODIPY-GDP fluorescence; series mostly up to 154 µM; activation: at the top concentration.
Chain of Rap guanine nucleotide exchange factor 4 (Homo sapiens) (Q8WZA2 whole entry, looked up): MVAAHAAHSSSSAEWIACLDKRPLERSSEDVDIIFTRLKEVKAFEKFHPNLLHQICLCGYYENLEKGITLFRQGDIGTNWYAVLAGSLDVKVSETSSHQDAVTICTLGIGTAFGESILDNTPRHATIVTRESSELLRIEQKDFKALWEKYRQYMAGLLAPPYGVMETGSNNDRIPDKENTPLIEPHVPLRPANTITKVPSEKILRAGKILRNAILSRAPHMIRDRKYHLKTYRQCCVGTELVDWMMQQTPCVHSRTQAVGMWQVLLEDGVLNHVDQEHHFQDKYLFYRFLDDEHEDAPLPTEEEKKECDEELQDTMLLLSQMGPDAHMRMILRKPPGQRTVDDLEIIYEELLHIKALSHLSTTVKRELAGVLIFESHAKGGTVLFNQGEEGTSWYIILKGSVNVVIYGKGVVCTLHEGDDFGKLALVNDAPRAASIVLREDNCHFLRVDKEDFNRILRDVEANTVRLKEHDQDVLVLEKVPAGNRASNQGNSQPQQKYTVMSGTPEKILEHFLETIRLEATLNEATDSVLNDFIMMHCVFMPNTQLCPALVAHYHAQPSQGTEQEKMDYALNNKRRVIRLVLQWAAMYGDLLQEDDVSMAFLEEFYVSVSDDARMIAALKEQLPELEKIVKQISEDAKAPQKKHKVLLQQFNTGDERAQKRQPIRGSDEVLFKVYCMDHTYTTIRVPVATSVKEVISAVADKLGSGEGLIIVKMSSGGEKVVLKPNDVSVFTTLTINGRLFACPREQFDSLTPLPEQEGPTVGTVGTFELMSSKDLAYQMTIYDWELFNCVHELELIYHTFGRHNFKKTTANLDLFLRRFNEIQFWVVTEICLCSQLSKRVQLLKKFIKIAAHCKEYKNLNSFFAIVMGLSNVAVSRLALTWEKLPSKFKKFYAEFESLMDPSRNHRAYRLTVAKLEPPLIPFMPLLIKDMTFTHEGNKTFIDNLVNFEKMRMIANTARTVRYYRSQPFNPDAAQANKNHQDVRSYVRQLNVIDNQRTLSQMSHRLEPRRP

Row | SMILES | activation
41 | COc1cccc(C(=O)Nc2nnc(-c3ccccc3)s2)c1OC | -5.93%
42 | CC(C)Oc1cccc(C(=O)Nc2ccc3oc(-c4cccc(Cl)c4)nc3c2)c1 | 1.16% [at 83.8 µM, percent relative to cAMP agonist control]
43 | CCc1ccc2c(c1)NC(=O)C2(C)Cc1ccc(Cl)s1 (stereo not given) | 0.147% [at 17.1 µM, percent relative to cAMP agonist control]
44 | Cc1cccc(-c2nc3c(cnn3-c3ccccc3)c(=O)n2-c2cccc(Cl)c2)c1 | 9.69% [at 83.8 µM, percent relative to cAMP agonist control]
45 | O=S1(=O)N=C(N(Cc2cccs2)c2ccc(O)cc2)c2ccccc21 | 13.1%
46 | Cc1[nH]n(-c2ccccc2)c(=O)c1C=Nc1ccc(S(=O)(=O)N=C(N)N)cc1 | 3.88%
47 | COc1ccc(OCc2nc3ccccc3n2C(C)c2ccccc2)cc1 (stereo not given) | -3.86% [at 83.8 µM, percent relative to cAMP agonist control]
48 | COc1ccc2c(c1)Cc1sc(NC(=O)c3ccccc3C)nc1-2 | -3.82% [at 83.8 µM, percent relative to cAMP agonist control]
49 | O=C(N/N=C/c1ccc(O)c(O)c1)c1ccc(CSc2cccc3cccnc23)cc1 | 14.6% [at 17.1 µM, percent relative to cAMP agonist control]
50 | COc1ccc(/C=C2\C(=O)NC(=S)N2C(=O)c2ccc(F)cc2)cc1 | 18.5%
51 | CCSc1nc2c([nH]c3ccccc32)c(=O)n1-c1cccc(OC)c1 | -12.3% [at 83.8 µM, percent relative to cAMP agonist control]
52 | Fc1ccc(/C=C2\CCCC3=C2Nc2ncnn2C3c2ccc(F)cc2)cc1 (stereo not given) | 4.94% [at 17.1 µM, percent relative to cAMP agonist control]
53 | Cc1ccc(N(Cc2cccs2)C(=O)c2ccc(Br)o2)cc1 | -5.2% [at 83.8 µM, percent relative to cAMP agonist control]
54 | C/C(=N\NC(=O)c1ccc(O)cc1)c1cccc(NC(=O)c2ccc(Cl)cc2)c1 | -27.9%
55 | CCn1c2c(c3cc(Cl)ccc31)CCCC2=O | 14.3%
56 | Cc1c(C)c2ccc(OCC(=O)Nc3ccc(S(N)(=O)=O)cc3)c(C)c2oc1=O | 18.4%
57 | COc1ccc(OC)c(NC(=O)CSc2nc(O)cc(=O)n2CC(C)C)c1 | 4.2%
58 | CC(=O)C(=Cc1ccc(Cl)cc1)C(=O)c1ccccc1 | 0.622%
59 | CN1CCN(c2cc(N3CCN(C(=O)c4ccco4)CC3)c3c4c(onc24)-c2ccccc2C3=O)CC1 | -7.56%
60 | Cc1ccc(C)c(Cn2c(CN(C)Cc3ccccc3)nc3c2c(=O)n(C)c(=O)n3C)c1 | 9.4%

Row | SMILES | activation
61 | CCOC(=O)C1=C(C)NC(C)=C(C(=O)OCC)C1c1cccc([N+](=O)[O-])c1 | 8.4% [at 17.1 µM, percent relative to cAMP agonist control]
62 | Cn1c(SCC(=O)c2cc(Cl)c(Cl)s2)nnc1-c1ccco1 | 8.1%
63 | CCN(C(=O)Cn1c(C(=O)OC)cc2sccc21)c1cccc(C)c1 | -24.2% [at 83.8 µM, percent relative to cAMP agonist control]
64 | Cc1cccc([C@H]2[C@@H]3C=CCC[C@@H]3C(=O)N2Cc2ccccc2)c1 | 6.72%
65 | COn1c2c(c3c4nonc4ccc31)CCCC2 | 0%
66 | COc1ccccc1N1CSC2=C(C#N)C(c3ccc(SC)cc3)CC(=O)N2C1 (stereo not given) | 7.57% [at 17.1 µM, percent relative to cAMP agonist control]
67 | Cc1nc(-c2ccc(Cl)cc2)sc1CCNC(=O)c1cccs1 | 19.2% [at 83.8 µM, percent relative to cAMP agonist control]
68 | COc1ccc(CC(=O)NCc2ccc3c(c2)CCN3C(=O)c2ccc(Cl)cc2)cc1OC | -26.1% [at 83.8 µM, percent relative to cAMP agonist control]
69 | Cc1ccc(N(Cc2ccc([N+](=O)[O-])cc2)C(=O)c2ccco2)cc1 | 10.3%
70 | CCOc1cc(/C=C2/NC(=O)NC2=O)cc(Br)c1OCc1ccc(C(=O)O)cc1 | 4.12% [at 17.1 µM, percent relative to cAMP agonist control]
71 | COc1cccc(/C=C2\SC(=S)NC2=O)c1OS(=O)(=O)c1ccc(NC(C)=O)cc1 | 5.66% [at 17.1 µM, percent relative to cAMP agonist control]
72 | O=C(Nc1cccc(Cl)c1)Nc1ccccc1NS(=O)(=O)c1cccs1 | 0% [at 17.1 µM, percent relative to cAMP agonist control]
73 | Cn1cnnc1SCC(=O)Nc1sc2c(c1C(N)=O)CCC2 | -3.09%
74 | O=C1C=C(NS(=O)(=O)c2ccccc2)C(=O)c2ccccc21 | -17.4%
75 | COc1ccc(OCc2nc3ccccc3n2Cc2ccc(C(C)(C)C)cc2)cc1 | 7.56% [at 83.8 µM, percent relative to cAMP agonist control]
76 | CCn1c(=O)c2sccc2n2c(CCCC(=O)N3CCN(c4cc(Cl)ccc4C)CC3)nnc12 | -26.5% [at 83.8 µM, percent relative to cAMP agonist control]
77 | Cc1cccc(Nc2nnc(-c3ccc(N4CCOCC4)c([N+](=O)[O-])c3)c3ccccc23)c1 | 6.39%
78 | C/C=C/COC(=O)c1[nH]c2c(c1C)C(=O)CC(c1ccco1)C2 (stereo not given) | -4.07%
79 | CN(C)S(=O)(=O)c1cccc(COC(=O)Cc2c(F)cccc2Cl)c1 | 18.7%
80 | CCc1ccc2c(c1)NC(=O)C2(C)Cc1ccc(F)cc1 (stereo not given) | 12.7% [at 17.1 µM, percent relative to cAMP agonist control]
